Test [1] can be described thus: qHTS assay to identify small molecule agonists of the estrogen receptor alpha (ER-alpha) signaling pathway in the presence of an antagonist - cell viability counter screen (AID 1259386).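 Further: cells exposed to compounds for 22 h at 37 °C before the viability read; nearly all actives have a fitted effect of over 30% in size.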 Further: potency means the concentration at half of the fitted maximal effect. On activity change, negative = cytotoxicity: series mostly up to about 92 µM. Put shortly: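 Cell viability in VM7Luc4E2 cells (endogenous full-length ER-alpha) measured by CellTiter-Fluor fluorescence in the same wells as the luciferase screen. Cells pre-cultured 5 days in charcoal-stripped serum, then treated 22 h with compounds at 15 concentrations plus 10.0nM ICI-182,780.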

Test [2] concerns the target Progesterone receptor (Homo sapiens) (UniProt P06401). Nature of the test: qHTS assay to identify small molecule antagonists of the progesterone receptor (PR) signaling pathway (AID 1346795; active means well fitted inhibition curve with a large enough effect in the signal ratio in the repeat runs, not every such curve was filed as active; the % refers to the signal ratio; further: potency means the concentration at half of the fitted maximal effect). Put shortly: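 HEK293T PR-UAS-bla reporter cells in charcoal-stripped serum (2%) received compound after a 6 hr settling period, followed by R5020 agonist at 1 nM final; 16 hr incubation preceded the FRET substrate step and fluorescence measurement.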
On the technique in general: In qHTS, concentration-response curves come from the screen itself.

A short description of test [3]: qHTS assay to identify small molecule antagonists of the progesterone receptor (PR) signaling pathway - cell viability counter screen (AID 1346798). Further: nearly all actives have a fitted effect of over 50% in size. Further: potency means the concentration at half of the fitted maximal effect. On activity change, negative = cytotoxicity: series mostly up to about 92 µM. The essentials: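 Same-well multiplex: after 16 hr at 37C with compound and R5020 stimulation, HEK293T cells carrying a UAS-bla reporter received LiveBLAzer substrate (2 hr RT), then CellTiter-Glo (30 min RT) for luminescent viability.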

A short description of test [4]: qHTS assay to identify small molecule antagonists of the TGF-beta/Smad signaling pathway - cell viability counter screen (AID 1346824). Further: nearly all actives have a fitted effect of over 50% in size. Further: potency means the concentration at half of the fitted maximal effect. Put shortly:
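SBE-bla HEK 293T cells, incubated overnight, then compound plus 0.25 ng/mL TGF-beta1 (stock added) for 5 hr at 37 C. Viability was read in the same wells by CellTiter-Glo luminescence after 30 min at room temperature.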

Test [5] in a line: qHTS assay to identify small molecule agonists of the TGF-beta/Smad signaling pathway (AID 1346859; active means well fitted activation curve with a large enough effect in the signal ratio in the repeat runs, not every such curve was filed as active; the % refers to the signal ratio; further: series mostly up to about 77 µM). The essentials: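 Smad-responsive beta-lactamase reporter cells (HEK 293T) received compounds from DMSO stocks after overnight attachment, were incubated 5 hr, then treated 2 hr with FRET substrate before dual-emission fluorescence measurement (405 nm excitation).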
Test [6] concerns the target Thyrotropin-releasing hormone receptor (Homo sapiens) (UniProt P34981). Nature of the test: qHTS assay to identify small molecule antagonists of the thyrotropin-releasing hormone receptor (TRHR) signaling pathway (AID 1346877; active means well fitted inhibition curve with a large enough effect in the repeat runs, not every such curve was filed as active; further: potency means the concentration at half of the fitted maximal effect; on activity, negative = inhibition: series mostly up to about 51 µM). Put shortly: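 TRHR-expressing HEK293 cells loaded with calcium dye for 2 h at 37 C; compounds pre-incubated 5 min at room temperature before TRH challenge at 1 nM final. Intracellular calcium fluorescence read kinetically for 3 min; 15 concentrations in triplicate.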

Test [7] has the same target. Nature of the test: qHTS assay to identify small molecule agonists of the thyrotropin-releasing hormone receptor (TRHR) signaling pathway (AID 1346891; calls by dose curve; further: potency means the concentration at half of the fitted maximal effect; on activation: series mostly up to about 58 µM). The essentials: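 Agonist-mode calcium mobilisation screen: TRHR-transfected HEK293 cells cultured overnight (18 h), dye-loaded for 2 h at 37 °C, exposed to compounds, and monitored by fluorescence for 3 min.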
Test [8] can be described thus: qHTS assay to identify small molecule agonists of the progesterone receptor (PR) signaling pathway - cell viability counter screen (AID 1346799; calls by dose curve; further: nearly all actives have a fitted effect of over 45% in size; further: potency means the concentration at half of the fitted maximal effect). The essentials:
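Counter screen for cytotoxicity: compound-treated PR-UAS-bla HEK293T cells (16 hr, 37C, 5% CO2) were assayed with CellTiter-Glo, luminescence measured after 30 min at room temperature.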

Test [9] in a line: qHTS assay to identify small molecule agonists of the TGF-beta/Smad signaling pathway - cell viability counter screen (AID 1346829). Further: nearly all actives have a fitted effect of over 45% in size. Further: potency means the concentration at half of the fitted maximal effect. On activity change, negative = cytotoxicity: top concentration of the series differs between compounds. Put shortly:
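Compound-treated SBE-bla HEK 293T cells (5 hr, 37 C) were assessed for viability with CellTiter-Glo in parallel with the reporter read.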

The target in test [10] is Progesterone receptor (Homo sapiens) (UniProt P06401). Nature of the test: qHTS assay to identify small molecule agonists of the progesterone receptor (PR) signaling pathway (AID 1346784; calls by dose curve; further: nearly all actives have a fitted effect of over 30% in size). The essentials:
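Agonist mode, quantitative HTS format in a HEK 293T line expressing a UAS-controlled beta-lactamase reporter; 16 hr compound exposure at 37C in 2% charcoal-stripped FBS, then LiveBLAzer B/G FRET fluorescence.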

Each structure is given as a SMILES string. Values joined by “and” are separate entries in the source; they are usually repeats but may differ in a detail not shown here. Equal values may be shown once. A number with no mark means an inactive call. Records with an inconclusive call do not appear. Active and inactive are the calls of the source. Unless noted, the call rests on the fitted dose curve; in most records, active means well fitted curve in the direction sought with a large enough effect in the repeat runs; inconclusive means weak or mixed curves; inactive means no such curve, though single readings can be large; an effect the other way counts as inactive or inconclusive.
On the % scale 0 is the no-effect control and ±100 the full control effect.

Chain of Thyrotropin-releasing hormone receptor (Homo sapiens) (P34981 whole entry, looked up): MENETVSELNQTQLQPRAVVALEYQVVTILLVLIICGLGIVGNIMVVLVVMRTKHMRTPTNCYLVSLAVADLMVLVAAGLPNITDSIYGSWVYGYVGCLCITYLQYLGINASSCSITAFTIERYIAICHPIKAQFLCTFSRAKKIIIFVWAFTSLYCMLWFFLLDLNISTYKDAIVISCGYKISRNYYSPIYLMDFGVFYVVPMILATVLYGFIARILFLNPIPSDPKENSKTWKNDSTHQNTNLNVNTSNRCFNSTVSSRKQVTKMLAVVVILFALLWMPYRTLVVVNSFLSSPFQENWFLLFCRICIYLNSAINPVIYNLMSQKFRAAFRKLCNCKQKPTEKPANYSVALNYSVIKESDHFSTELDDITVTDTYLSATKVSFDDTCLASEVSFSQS
Chain of Progesterone receptor (Homo sapiens) (P06401 whole entry, looked up): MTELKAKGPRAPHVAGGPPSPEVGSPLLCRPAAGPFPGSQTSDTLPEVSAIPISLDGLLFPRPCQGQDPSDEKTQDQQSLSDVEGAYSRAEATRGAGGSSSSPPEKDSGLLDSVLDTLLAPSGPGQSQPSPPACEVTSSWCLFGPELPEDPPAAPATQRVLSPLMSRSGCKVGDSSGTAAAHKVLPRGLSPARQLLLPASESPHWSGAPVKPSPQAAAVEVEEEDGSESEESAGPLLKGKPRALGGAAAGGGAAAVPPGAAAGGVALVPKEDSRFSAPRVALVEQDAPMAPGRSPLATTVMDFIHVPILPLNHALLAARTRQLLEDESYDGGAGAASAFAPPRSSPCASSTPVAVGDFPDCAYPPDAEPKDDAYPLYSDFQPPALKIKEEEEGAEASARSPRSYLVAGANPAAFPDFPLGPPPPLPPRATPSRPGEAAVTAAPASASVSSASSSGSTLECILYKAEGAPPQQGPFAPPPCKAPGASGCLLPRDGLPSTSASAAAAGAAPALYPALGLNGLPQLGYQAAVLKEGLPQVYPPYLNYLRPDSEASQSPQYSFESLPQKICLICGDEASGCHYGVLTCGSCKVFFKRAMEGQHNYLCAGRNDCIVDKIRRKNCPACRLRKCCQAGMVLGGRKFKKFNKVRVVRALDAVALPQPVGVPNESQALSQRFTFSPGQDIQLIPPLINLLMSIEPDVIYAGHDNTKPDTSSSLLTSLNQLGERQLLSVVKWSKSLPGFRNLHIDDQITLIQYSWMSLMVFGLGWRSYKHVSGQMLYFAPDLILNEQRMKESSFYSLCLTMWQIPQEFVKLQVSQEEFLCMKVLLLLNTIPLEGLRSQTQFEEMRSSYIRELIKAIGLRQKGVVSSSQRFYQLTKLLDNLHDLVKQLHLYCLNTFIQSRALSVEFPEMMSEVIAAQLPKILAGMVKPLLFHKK

As for `COP(=S)(OC)Oc1ccc([N+](=O)[O-])c(C)c1`, the Potency entry in test [1], in test [3], in test [4], in [6] and in test [7] was “inactive” in each case. In [2], the Potency was 6.11 µM (active). Also, the molecule was called inactive in test [5].

On to `CC[C@H](C)[C@H]1O[C@]2(C=C[C@@H]1C)C[C@@H]1C[C@@H](C/C=C(\C)[C@@H](O[C@H]3C[C@H](OC)[C@@H](O[C@H]4C[C@H](OC)[C@@H](NC)[C@H](C)O4)[C@H](C)O3)[C@@H](C)/C=C/C=C3\CO[C@@H]4[C@H](O)C(C)=C[C@@H](C(=O)O1)[C@]34O)O2`, for which the Potency in test [1] is 27.3 µM (active); in test [3] it was 24.3 µM (active); in test [8], 13.7 µM (active); in [4], 17.4 µM (active); in [9], 15.5 µM (active).

As for `C=C(C)C(=O)[O][Sn]([CH2]CCC)([CH2]CCC)[CH2]CCC`, the Potency in [1] is 8.63 µM (active); in test [2], 1.09 µM (active); in [3] it was 3.44 µM (active); in test [4], 1.38 µM (active); in [9] it was 1.1 µM (active); in test [6], 2.69 µM (active). Further, the Potency in test [7] is 11 µM (active).

Regarding `[F][Sn]([c]1ccccc1)([c]1ccccc1)[c]1ccccc1`, the Potency in test [1] is 10.9 µM (active); in [3], 1.37 µM (active); in [9] it was 1.23 µM (active); in test [6] it was 3.38 µM (active); in [7], 4.36 µM (active).

As to `CC(C)[C@@H](Nc1ccc(C(F)(F)F)cc1Cl)C(=O)OC(C#N)c1cccc(Oc2ccccc2)c1` (some centres not stated), the Potency result in test [1] and in test [3] was “inactive” throughout. For the same molecule, the result in [5] was inactive.

Take `O.O.O.O.O.O.O=S(=O)([O-])[O-].[Ni+2]`: the Potency result in test [1], in test [3], in test [4] and in test [9] was “inactive” each time. The molecule was classed as inactive in [5].

For `[C-]1=CC=CC1.[Cl][Zr+2][Cl].c1cc[cH-]c1`, the Potency result in test [1], in [2], in test [3], in test [8] and in [9] was “inactive” in each case. Further, the outcome in test [5] was inactive.

As to `OCC(Br)CBr` (configuration not stated), the Potency result in test [10], in test [2], in test [3], in [8], in test [4] and in [9] was “inactive” each time. Further, the call in test [5] was inactive.

As to `CCN(CC)C(=S)S`, the Potency result in [10], in [4] and in test [9] was “inactive” in each case. Further, the Potency in [2] was 49 µM (active) and 6.82 µM (active) and 13.7 µM (active); in [3] it was 61.6 µM (active) and 7.65 µM (active) and 17.2 µM (active).

Regarding `ClC1(Cl)C2(Cl)C3(Cl)C4(Cl)C(Cl)(Cl)C5(Cl)C3(Cl)C1(Cl)C5(Cl)C24Cl` (configuration not stated), the Potency result in test [10], in test [2], in test [3], in test [4], in test [9] and in [6] was “inactive” in each case. The Potency result in [7] was “inactive”. Also, the molecule was classed as inactive in test [5].

For `Oc1cc(Cl)cc(Cl)c1`, the Potency result in [1], in [9], in [6] and in test [7] was “inactive” throughout.

Take `Cc1ccc(C)c2ccccc12`: the Potency result in test [10], in [2], in test [3], in test [8], in test [4] and in test [9] was “inactive” in each case. The Potency entry in test [6] and in test [7] was “inactive” in each case. The call in test [5] was inactive.

Turning to `CC(Cc1ccc(OCC(=O)O)cc1)NCC(O)c1csc(C(F)(F)F)n1` (configuration not stated), the Potency entry in test [10], in test [2], in test [3], in [4], in test [9] and in test [6] was “inactive” throughout. Moreover, in test [7], the Potency entry is “inactive”. Moreover, in test [5], the molecule was classed as inactive.

As for `Nc1ccc(N=Nc2ccccc2)cc1`, the Potency in [1] was 30.6 µM (active). In addition, the Potency entry in test [9], in test [6] and in [7] was “inactive” throughout. Besides, the call in test [5] was inactive.

In the case of `CCOC(=O)Cc1ccccc1`, the Potency entry in [10], in test [2], in test [3], in test [4], in test [9] and in [6] was “inactive” each time. The Potency entry in test [7] is “inactive”. In test [5], the call was inactive.

As to `O=C1C[C@@H]2OCC=C3CN4CC[C@]56c7ccccc7N1[C@H]5[C@H]2[C@H]3C[C@H]46`, the Potency entry in [10], in test [2], in test [4], in [9], in [6] and in [7] was “inactive” in each case. For the same molecule, in test [5], the molecule was called inactive.

In the case of `N#Cc1sc2c(=O)c3ccccc3c(=O)c=2sc1C#N`, the Potency in [1] was 7.7 µM (active); in test [4] it was 49 µM (active); in test [9], 38.9 µM (active). Further, the Potency result in test [7] is “inactive”.

For `CNC(C)(C)Cc1ccccc1`, the Potency result in test [10], in [2], in [3], in test [4] and in test [9] was “inactive” in each case.

As for `COc1cnc(OC)n2nc(NS(=O)(=O)c3c(OCC(F)F)cccc3C(F)(F)F)nc12`, the Potency result in test [10], in test [2], in test [3], in [4], in [9] and in test [6] was “inactive” in each case. Besides, the Potency result in [7] is “inactive”. Further, in test [5], the outcome was inactive.

As for `O=C1C(Cl)=C(Cl)C(=O)C(Cl)=C1Cl`, the Potency result in test [10], in test [2], in test [3], in [8], in test [9] and in test [6] was “inactive” each time. The Potency result in test [7] is “inactive”.

`Clc1c(Cl)c(Cl)c(Cl)c(Cl)c1Cl`: the activation was -0.806% [at 8.39 µM] in test [10] and -0.641% [at 5.23 µM] in [7]. Further, in [2], the activity change, negative = inhibition is -1.77% [at 8.39 µM]. The activity change, negative = cytotoxicity in test [8] is 14.7% [at 8.39 µM]; in [9] it was 6.4% [at 6.97 µM]. The viability change, negative = cytotoxic in test [4] was 1.21% [at 6.97 µM]. Also, the activity, negative = inhibition in test [6] was 0.118% [at 4.65 µM].

For `CCCCC/C=C\C/C=C\C/C=C\C/C=C\CCCC(=O)NCC(=O)O`, the Potency result in test [10], in test [3] and in [9] was “inactive” each time. Further, the Potency in [2] is 26.6 µM (active). The molecule was called inactive in [5].

Turning to `CCCN`, the Potency entry in test [10], in test [2], in test [3] and in [9] was “inactive” in each case. In addition, the call in [5] was inactive.

Take `O=S(=O)(O)F`: the Potency entry in [10], in test [2], in [3], in [8], in [4] and in test [9] was “inactive” throughout. Further, the Potency result in test [6] and in [7] was “inactive” throughout. In [5], the call was inactive.

Consider `O=C(N[C@H]1N=C(c2ccccc2F)c2cccc3c2N(CC3)C1=O)c1cc2ccccc2[nH]1`, for which the Potency result in [10], in test [2], in test [3], in [4], in test [9] and in [6] was “inactive” in each case. Besides, the Potency result in [7] is “inactive”.

Take `Oc1ccc([C@H]2CNCc3c2ccc(O)c3O)cc1O`: the Potency entry in test [10], in test [2], in test [3], in test [8], in test [4] and in [9] was “inactive” in each case. In addition, the Potency entry in test [6] and in [7] was “inactive” in each case.

Take `Nc1cc(Cl)ccc1Cl`: the Potency result in test [10], in test [2], in [3], in [8], in [4] and in test [9] was “inactive” each time. The Potency result in test [6] and in [7] was “inactive” each time.

For the origin of these results see PubChem BioAssay (Tox21).
